Laboratory results reported in the supplement of paper PMC9694430.
Counter-ions that a name gives are not always drawn.

Tests used:
Assay in all cases: thermal shift delta Tm vs DMSO control; higher = stronger stabilization (binding)
Conditions in all cases: 12.5 µM; protein concentration 2 µM
LOC_OS02G45750-cb003 = system: LOC_OS02G45750-cb003
Method in brief: (§1)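 The melting temperature shift given here is a triplicate mean, measured against protein that received only DMSO. Melting temperatures came from Boltzmann fits of differential scanning fluorimetry data on E. coli-expressed, purified rice kinase domain constructs. Each 19.5 μl well contained 2 μM kinase, 100 mM potassium phosphate pH 7.5, 150 mM NaCl, 10% glycerol, 5 × SYPRO Orange and compound in DMSO. Plates were scanned from 25°C to 95°C at 0.05°C/s.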

LOC_OS02G54510-cb004 = system: LOC_OS02G54510-cb004
Method in brief: as §1

LOC_OS03G04050-cb001 = system: LOC_OS03G04050-cb001
Method in brief: as §1

LOC_OS03G12390-cb001 = system: LOC_OS03G12390-cb001
Method in brief: as §1

LOC_OS03G27990-cb004 = system: LOC_OS03G27990-cb004
Method in brief: as §1

LOC_OS03G50450-cb001 = system: LOC_OS03G50450-cb001
Method in brief: as §1

LOC_OS03G50810-cb003 = system: LOC_OS03G50810-cb003
Method in brief: as §1

LOC_OS04G35114-cb001 = system: LOC_OS04G35114-cb001
Method in brief: as §1

LOC_OS04G38480-cb003 = system: T1, LOC_OS04G38480-cb003
T1 sequence (whole entry): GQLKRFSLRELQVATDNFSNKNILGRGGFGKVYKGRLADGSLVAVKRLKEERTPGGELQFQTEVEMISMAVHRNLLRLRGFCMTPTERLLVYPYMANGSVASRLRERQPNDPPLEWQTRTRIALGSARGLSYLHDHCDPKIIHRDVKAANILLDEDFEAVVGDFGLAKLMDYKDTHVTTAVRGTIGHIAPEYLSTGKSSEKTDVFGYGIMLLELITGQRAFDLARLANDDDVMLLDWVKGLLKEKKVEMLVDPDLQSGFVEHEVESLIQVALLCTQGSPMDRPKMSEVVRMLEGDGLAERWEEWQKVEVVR
Method in brief: as §1

LOC_OS04G41100-cb001 = system: T2, LOC_OS04G41100-cb001
T2 sequence (whole entry): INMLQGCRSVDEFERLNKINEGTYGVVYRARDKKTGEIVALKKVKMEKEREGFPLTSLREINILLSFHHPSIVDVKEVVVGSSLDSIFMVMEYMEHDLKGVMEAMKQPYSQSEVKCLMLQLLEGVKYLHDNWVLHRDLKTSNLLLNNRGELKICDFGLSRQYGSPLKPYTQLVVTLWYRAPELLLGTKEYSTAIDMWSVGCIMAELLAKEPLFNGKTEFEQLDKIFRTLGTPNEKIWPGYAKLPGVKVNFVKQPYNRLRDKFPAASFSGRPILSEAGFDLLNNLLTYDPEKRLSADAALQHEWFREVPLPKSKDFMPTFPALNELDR
Method in brief: as §1

LOC_OS04G57630-cb004 = system: LOC_OS04G57630-cb004
Method in brief: as §1

LOC_OS05G07850-cb002 = system: LOC_OS05G07850-cb002
Method in brief: as §1

LOC_OS05G16824-cb004 = system: LOC_OS05G16824-cb004
Method in brief: as §1

LOC_OS05G28520-cb001 = system: LOC_OS05G28520-cb001
Method in brief: as §1

LOC_OS05G30820-cb001 = system: LOC_OS05G30820-cb001
Method in brief: as §1

LOC_OS05G43570-cb004 = system: LOC_OS05G43570-cb004
Method in brief: as §1

LOC_OS06G16330-cb003 = system: LOC_OS06G16330-cb003
Method in brief: as §1

LOC_OS06G22820-cb001 = system: T3, LOC_OS06G22820-cb001
T3 sequence (whole entry): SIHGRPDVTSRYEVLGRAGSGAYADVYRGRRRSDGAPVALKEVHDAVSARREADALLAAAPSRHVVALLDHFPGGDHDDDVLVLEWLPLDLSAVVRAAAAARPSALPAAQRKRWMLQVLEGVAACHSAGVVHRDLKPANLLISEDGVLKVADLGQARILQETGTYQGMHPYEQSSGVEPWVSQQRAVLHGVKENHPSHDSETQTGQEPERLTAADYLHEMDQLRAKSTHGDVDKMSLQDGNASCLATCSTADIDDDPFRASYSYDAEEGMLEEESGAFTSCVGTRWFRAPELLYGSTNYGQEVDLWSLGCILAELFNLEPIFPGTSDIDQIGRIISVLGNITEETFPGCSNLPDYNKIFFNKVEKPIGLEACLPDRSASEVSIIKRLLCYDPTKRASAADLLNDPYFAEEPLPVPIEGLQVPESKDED
Method in brief: as §1

LOC_OS07G06570-cb004 = system: LOC_OS07G06570-cb004
Method in brief: as §1

LOC_OS07G07230-cb001 = system: LOC_OS07G07230-cb001
Method in brief: as §1

LOC_OS06G16330-cb003, sequence (as listed by the source): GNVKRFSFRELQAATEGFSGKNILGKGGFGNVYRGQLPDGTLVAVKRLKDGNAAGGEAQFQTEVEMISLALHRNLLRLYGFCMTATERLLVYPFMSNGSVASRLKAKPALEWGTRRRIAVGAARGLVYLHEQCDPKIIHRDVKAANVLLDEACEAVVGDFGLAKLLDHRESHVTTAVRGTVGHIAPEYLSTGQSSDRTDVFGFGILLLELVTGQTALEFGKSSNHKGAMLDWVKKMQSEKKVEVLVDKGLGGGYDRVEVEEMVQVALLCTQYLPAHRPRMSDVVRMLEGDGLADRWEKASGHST

| SMILES | thermal shift delta Tm (LOC_OS02G45750-cb003) [°C] | thermal shift delta Tm (LOC_OS02G54510-cb004) [°C] | thermal shift delta Tm (LOC_OS03G04050-cb001) [°C] | thermal shift delta Tm (LOC_OS03G12390-cb001) [°C] | thermal shift delta Tm (LOC_OS03G27990-cb004) [°C] | thermal shift delta Tm (LOC_OS03G50450-cb001) [°C] | thermal shift delta Tm (LOC_OS03G50810-cb003) [°C] | thermal shift delta Tm (LOC_OS04G35114-cb001) [°C] | thermal shift delta Tm (LOC_OS04G38480-cb003) [°C] | thermal shift delta Tm (LOC_OS04G41100-cb001) [°C] | thermal shift delta Tm (LOC_OS04G57630-cb004) [°C] | thermal shift delta Tm (LOC_OS05G07850-cb002) [°C] | thermal shift delta Tm (LOC_OS05G16824-cb004) [°C] | thermal shift delta Tm (LOC_OS05G28520-cb001) [°C] | thermal shift delta Tm (LOC_OS05G30820-cb001) [°C] | thermal shift delta Tm (LOC_OS05G43570-cb004) [°C] | thermal shift delta Tm (LOC_OS06G16330-cb003) [°C] | thermal shift delta Tm (LOC_OS06G22820-cb001) [°C] | thermal shift delta Tm (LOC_OS07G06570-cb004) [°C] | thermal shift delta Tm (LOC_OS07G07230-cb001) [°C] |
| --- | --- | --- | --- | --- | --- | --- | --- | --- | --- | --- | --- | --- | --- | --- | --- | --- | --- | --- | --- | --- |
| CONC(=O)c1ccccc1Nc1cc(Nc2cc(C)nn2C(C)C)ncc1Cl | 1.44 | 0.08 | 0.47 | 1.86 | 0.55 | 0.47 | 1.12 | 0.79 | 2.41 | 0.42 | 0.41 | 5.58 | 8.82 | 0.25 | 0.17 | 0.39 | 6.46 | 0.47 | 1.77 | 0.55 |
| O=C(Nc1nccs1)C(c1cc(F)ccc1O)N1Cc2ccccc2C1=O (stereo not given) | 0.19 | 0.2 | -0.02 | -0.36 | 0.06 | -0.38 | 0.01 | 0.12 | 0.41 | 0.1 | 0 | -0.08 | -0.86 | 0.12 | 0.61 | -0.04 | -0.29 | 0.38 | 1.35 | 0.63 |
| CC(C)CCN1c2nc(Nc3cc(F)c(O)c(F)c3)ncc2N(C)C(=O)C1C (stereo not given) | 3.25 | 1.91 | 0.57 | 7.92 | 3.82 | 2.58 | 3.02 | 3.84 | 4.5 | 1.29 | 1.73 | 7.46 | 8.92 | 1 | 1.42 | 0.53 | 3.47 | 1.8 | 3.6 | 0.37 |
| CN(C)C/C=C/C(=O)Nc1cc2c(Nc3ccc(F)c(Cl)c3)ncnc2cc1O[C@H]1CCOC1 [Afatinib (BIBW2992)] | 0.69 | -0.42 | 0.26 | 1.35 | 0.99 | 0.05 | 0.86 | 4.16 | 0.66 | 0.51 | -0.38 | 7.09 | 0.09 | 0.25 | 0.35 | 0.5 | 1 | 0.48 | 0.78 | 0.57 |
| CN1CC[C@H](c2c(O)cc(O)c3c(=O)cc(-c4ccccc4Cl)oc23)[C@H](O)C1 [Flavopiridol HCl] | 1.65 | 0.99 | 0.18 | 2.02 | 1.25 | 0.4 | 0.81 | 1.99 | 1.82 | 0.56 | 0.77 | 4.9 | 0.91 | 0.55 | 0.9 | 0.71 | 3.57 | 1.71 | 0.71 | 0.03 |
| O=C(NOC[C@H](O)CO)c1ccc(F)c(F)c1Nc1ccc(I)cc1F | 0.77 | 0.16 | 0.43 | 0.47 | 0.21 | 0.26 | 0.28 | -0.05 | 0.76 | 0.78 | -0.16 | -0.38 | 0.88 | 0.62 | 0.37 | 1.5 | 0.23 | 1.03 | 1.11 | 0.26 |
